Laboratory results from the supplement of paper PMC13380429.

Tested on: Vero E6 infected with SARS-CoV-2
Assay: inhibition of SARS-CoV-2 cytopathic effect; higher = more antiviral protection, active = above 15
Conditions: 48 h

Measured: inhibition of SARS-CoV-2 cytopathic effect

CN1CCCCC1Cn1cc(C(=O)c2cc([N+](=O)[O-])ccc2I)c2ccccc21 (stereo not given)
inactive: 1 nM -0.48% | 8.33 nM 0.44% | 100 nM 0.04% | 833.33 nM -2.69% | 10000 nM 4.92%

Cc1cc(C(=O)Nc2nc3cccc(Cl)c3n2[C@@H]2CCCCN(C(=O)/C=C/CN(C)C)C2)ccn1
inactive: 1 nM 2.52% | 8.33 nM -0.94% | 100 nM 0.57% | 833.33 nM -8.44% | 10000 nM 10.4%

CCCCCCCCCCCC[N+](C)(C)CCOc1ccccc1 [domiphen]
inactive: 1 nM -2.49% | 8.33 nM -1.64% | 100 nM 0.17% | 833.33 nM 0.26% | 10000 nM -8.43%

CC(=O)N[C@@H](CS)C(=O)O [acetylcysteine]
inactive: 1 nM 1.87% | 8.33 nM 1.77% | 100 nM 3.98% | 833.33 nM 1.93% | 10000 nM 3.74%

CCc1oc2ccccc2c1C(=O)c1cc(Br)c(O)c(Br)c1 [benzbromarone]
inactive: 1 nM -1.45% | 8.33 nM 0.69% | 100 nM -2.5% | 833.33 nM -0.89% | 10000 nM 0.48%

C[C@]12CC[C@@H]3c4ccc(OC(=O)c5ccccc5)cc4CC[C@H]3[C@@H]1CC[C@@H]2O [estradiol-benzoate]
inactive: 1 nM -5.16% | 8.33 nM -2.11% | 100 nM -2.68% | 833.33 nM -4.8% | 10000 nM -5.99%

O=C(O)/C=C\c1c[nH]cn1 [cis-Urocanic acid]
inactive: 1 nM 0.865% | 8.33 nM -1.24% | 100 nM -1.15% | 833.33 nM -0.955% | 10000 nM 1.12%

CCCCOCCOc1nc(-c2ccc(C(=O)O)c(F)c2)sc1C
inactive: 1 nM -0.86% | 8.33 nM -0.63% | 100 nM -1.87% | 833.33 nM -1.76% | 10000 nM 2.1%

CN1CCN(c2cc(-c3ccccc3)nc(N)n2)CC1
inactive: 1 nM 2.02% | 8.33 nM 3.76% | 100 nM 2.45% | 833.33 nM 4.99% | 10000 nM 2.49%

Cc1ccc(O)c(N=Nc2ccccc2)n1
inactive: 1 nM -2.81% | 8.33 nM -4.41% | 100 nM -3.53% | 833.33 nM 0.01% | 10000 nM 3.77%

Cc1cc(-c2cc(O)ccc2Cl)cc2nnc(Nc3ccc(OCCN4CCCC4)cc3)nc12
inactive: 1 nM -1.19% | 8.33 nM 1.04% | 100 nM 4.54% | 833.33 nM -1.25% | 10000 nM -21.4%

CCn1c(-c2nonc2N)nc2cncc(CNC3CCNCC3)c21
inactive: 1 nM 0.63% | 8.33 nM -1.43% | 100 nM -0.75% | 833.33 nM -2.49% | 10000 nM -3.57%

COc1c(O[C@@H]2O[C@H](CO)[C@@H](O)[C@H](O)[C@H]2O)cc2c(c1OC)-c1ccc(SC)c(=O)cc1[C@@H](NC(C)=O)CC2 [thiocolchicoside]
inactive: 1 nM 0.08% | 8.33 nM 2.05% | 100 nM -0.7% | 833.33 nM -5.51% | 10000 nM -3.66%

O=C(O)c1cc(/N=N/c2ccc(S(=O)(=O)Nc3ccccn3)cc2)ccc1O [sulfasalazine]
inactive: 1 nM -0.13% | 8.33 nM -2.23% | 100 nM -0.23% | 833.33 nM -1.38% | 10000 nM 0.47%

OCc1ccc(CO)o1 [2,5-furandimethanol]
inactive: 1 nM -0.97% | 8.33 nM 0.38% | 100 nM 0.27% | 833.33 nM 2.21% | 10000 nM 0.97%

Cc1sc2c(c1C)C(c1ccc(Cl)cc1)=N[C@@H](CC(N)=O)c1nnc(C)n1-2
inactive: 1 nM -0.7% | 8.33 nM -0.88% | 100 nM 0.16% | 833.33 nM -4.22% | 10000 nM -9.8%

CCCC[C@@H](NC(=O)[C@@H](Cc1cn(C(=O)OC)c2ccccc12)NC(=O)[C@H](CC(C)(C)C)NC(=O)N1[C@H](C)CCC[C@@H]1C)C(=O)O
inactive: 1 nM 1.03% | 8.33 nM 2.89% | 100 nM 1.32% | 833.33 nM -1.6% | 10000 nM 1.29%

CC(C)(O)C(=O)N1CCN(c2ccc(C(F)(F)F)c(C3=C(c4c[nH]c5ccccc45)C(=O)NC3=O)c2)CC1
inactive: 1 nM -0.88% | 8.33 nM -0.68% | 100 nM -5.41% | 833.33 nM -0.21% | 10000 nM 4.03%

Cn1cc(-c2ccc(S(=O)(=O)n3ccc(/C=C/C(=O)Nc4ccccc4N)c3)cc2)cn1
inactive: 1 nM -0.95% | 8.33 nM 1.05% | 100 nM -0.51% | 833.33 nM -4.65% | 10000 nM -1.31%

Cc1c(-c2ccc(O)cc2)n(Cc2ccc(OCCN3CCCCCC3)cc2)c2ccc(O)cc12 [bazedoxifene]
inactive: 1 nM -2% | 8.33 nM -3.97% | 100 nM -2.44% | 833.33 nM -5.76%
active: 10000 nM 48.9%

O=C(NCC1CCOCC1)c1cnc(Nc2ccc(Cl)cc2Cl)nc1C(F)(F)F
inactive: 1 nM -0.74% | 8.33 nM 0.36% | 100 nM 0.86% | 833.33 nM 1.5% | 10000 nM 3.56%

Nc1c(Br)cc(Br)cc1CN[C@H]1CC[C@H](O)CC1 [ambroxol]
inactive: 1 nM -4.07% | 8.33 nM -1% | 100 nM -0.99% | 833.33 nM 1.23% | 10000 nM -1.75%

O=C1CN(/N=C/c2ccc([N+](=O)[O-])o2)C(=O)N1 [nitrofurantoin]
inactive: 1 nM -0.06% | 8.33 nM -0.32% | 100 nM 0.43% | 833.33 nM 0.55% | 10000 nM 1.5%

O=C1c2ccccc2C(=O)C1c1ccc(Br)cc1 [bromindione]
inactive: 1 nM -0.87% | 8.33 nM 2.1% | 100 nM -2.65% | 833.33 nM 1.04% | 10000 nM 0.05%

C#Cc1cccc2c1c(C(=O)c1ccc(Cn3c(C)nc4cnccc43)c(F)c1)cn2C(=O)N(C)C
inactive: 1 nM -0.44% | 8.33 nM -1.26% | 100 nM 0.63% | 833.33 nM -0.09% | 10000 nM -1.98%

COc1ccc2[nH]c(C(=O)c3ccccc3)cc2c1
inactive: 1 nM 0.63% | 8.33 nM 1.49% | 100 nM 0.36% | 833.33 nM 0.6% | 10000 nM 0.07%

C[C@H]1CN(C[C@H](Cc2ccccc2)C(=O)NCC(=O)O)CC[C@@]1(C)c1cccc(O)c1 [alvimopan]
inactive: 1 nM 1.74% | 8.33 nM 3.07% | 100 nM 3.04% | 833.33 nM -0.26% | 10000 nM 2.12%

O=C(O)c1cnn(-c2nc3cc(OC(F)(F)F)c(Cl)cc3[nH]2)c1
inactive: 1 nM 0.36% | 8.33 nM 1.44% | 100 nM 1.23% | 833.33 nM 1.43% | 10000 nM -0.28%

CN1CCc2nc(C(=O)N[C@@H]3C[C@@H](C(=O)N(C)C)CC[C@@H]3NC(=O)C(=O)Nc3ccc(Cl)cn3)sc2C1 [edoxaban]
inactive: 1 nM -1.16% | 8.33 nM -1.57% | 100 nM -1.51% | 833.33 nM -3.37% | 10000 nM -1.69%

COc1cc(C(=O)N2CCC(N3CCN(C)CC3)CC2)ccc1Nc1ncc2c(n1)N(C)c1ccccc1C(=O)N2C
inactive: 1 nM 0.64% | 8.33 nM -0.23% | 100 nM 2.57% | 833.33 nM 1.89% | 10000 nM -6.43%

Cc1cc(=O)oc2c(C=O)c(O)ccc12
inactive: 1 nM 0.13% | 8.33 nM 2.74% | 100 nM 1.64% | 833.33 nM 2.83% | 10000 nM 6.12%

Cc1ccc(C(=O)c2ccc(CC(=O)O)n2C)cc1 [tolmetin]
inactive: 1 nM -2.48% | 8.33 nM -1.62% | 100 nM -1.05% | 833.33 nM -0.39% | 10000 nM 0.75%

CN(C)C(=O)N[C@H]1CC[C@H](CCN2CCN(c3cccc(Cl)c3Cl)CC2)CC1 [cariprazine]
inactive: 1 nM -2.57% | 8.33 nM 1.1% | 100 nM -0.14% | 833.33 nM 3.01% | 10000 nM -3.84%

C[C@@]1(F)[C@H](O)[C@@H](CO)O[C@H]1n1ccc(N)nc1=O
inactive: 1 nM 0.11% | 8.33 nM -0.83% | 100 nM -0.8% | 833.33 nM 1.12% | 10000 nM 0.26%

CN1CCN(c2cccc(Nc3nc4c(-c5ccc(S(C)(=O)=O)cc5)cccn4n3)c2)CC1
inactive: 1 nM -0.26% | 8.33 nM 0.06% | 100 nM 0.85% | 833.33 nM -0.58% | 10000 nM -4.01%

CC(C)(Oc1ccc(C2CC2(Cl)Cl)cc1)C(=O)O (stereo not given) [ciprofibrate]
inactive: 1 nM -2% | 8.33 nM 1.09% | 100 nM -0.52% | 833.33 nM -2.34% | 10000 nM -4.5%

NC(=O)C1=CN([C@@H]2O[C@H](COP(=O)(O)OP(=O)(O)OC[C@H]3O[C@@H](n4cnc5c(N)ncnc54)[C@H](OP(=O)(O)O)[C@@H]3O)[C@@H](O)[C@H]2O)C=CC1
inactive: 1 nM 0.75% | 8.33 nM 3.17% | 100 nM 2.16% | 833.33 nM 0.8% | 10000 nM -1.27%

CCOc1ccc(C[C@H]2NC(=O)CCSSC[C@@H](C(=O)N3CCC[C@H]3C(=O)N[C@@H](CCCN)C(=O)NCC(N)=O)NC(=O)[C@H](CC(N)=O)NC(=O)[C@H]([C@@H](C)O)NC(=O)[C@H]([C@@H](C)CC)NC2=O)cc1 [atosiban]
inactive: 1 nM 1.81% | 8.33 nM -1.47% | 100 nM -2.35% | 833.33 nM -0.16% | 10000 nM 0.37%

NCc1ccccc1CC(=O)N[C@@H]1C(=O)N2C(C(=O)O)=C(CSc3nnnn3CC(=O)O)CS[C@H]12 [ceforanide]
inactive: 1 nM 0.96% | 8.33 nM 0.98% | 100 nM -0.17% | 833.33 nM 2.04% | 10000 nM 2.57%
